Source: PubChem BioAssay (NCI)
“And” between values parts separate entries of the source, which are not always exact repeats. Identical values can stand only once. This is part of a sample that, as a whole, favours compounds with a hit. Of some 83,000 tested, about 20% had one in any assay.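 Activity criterion: percent growth below 10, measured after cells in 96-well plates were exposed to a single compound concentration for 48 hours.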 The source made the active and inactive calls.

test system: A498 renal; assay: NCI-60 one-dose screen, 48 h (100 = growth as untreated, 0 = no growth, -100 = all killed); conditions: 1 µM
Experimental: Growth inhibition of the A498 human tumor cell line is measured as a screen for anti-cancer activity. Cells are grown in 96 well plates and exposed to the test compound for 48 hours. Compounds are tested at a single concentration, which is 10^-5 M for most compounds. The reported endpoint is percent growth (GI% or GIPRCNT), where numbers from 0 - 100% represent growth inhibition, and numbers from -100% - 0 represent cell death. For example, a value of 40 represents 60% growth inhibition. A value of 0 means no net growth occurred over the course of the experiment. A value of -40 indicates 40% of cells at the beginning of the experiment died by the end of the experiment. A value of -100 means all cells are dead at the end of the experiment.
NCI-60 Human Tumor Cell Lines Screen was performed using the standard one-dose NCI protocol, which is described in more detail at https://dtp.cancer.gov/discovery_development/nci-60/default.htm.
Compounds with GIPRCNT values below 10 were considered active. Activity score was based on GIPRCNT using the following formula: […]
Score is 0 for GIPRCNT values of 100 or above, 50 for GIPRCNT values of 0, and 100 for GIPRCNT values of -100.

SMILES | growth
CNC(=O)c1cc(Oc2ccc(CC(=O)Nc3cc(C(C)(C)C)nn3C)cc2)ccn1 | 69.3% (inactive)

same assay, conditions: 10 µM

SMILES | growth
CC(C)(C)c1cc(NC(=O)Cc2ccc(-c3cnc4cc(-c5cnn(CCN6CCOCC6)c5)ccc4n3)cc2)no1 | -26.9% (active)
CC#C[C@]1(O)CC[C@H]2[C@@H]3CCC4=CC(=O)CCC4=C3[C@@H](c3ccc4c(c3)OCO4)C[C@@]21C | 63% (inactive)
CNC(=O)c1cc(Oc2ccc(CC(=O)Nc3cc(C(C)(C)C)nn3C)cc2)ccn1 | 31.2% (inactive)

same assay, conditions: 10 µM unless noted

SMILES | growth
Cc1ncsc1CCO | 81.3% (inactive) and 97.6% (inactive)
CCN(CC)C(=O)c1cccnc1 | 114% (inactive)
N#CC(C#N)=C/C=C/c1cccc([N+](=O)[O-])c1 | 94.4% (inactive) and 2.43% (active)
Oc1nc(NCCc2ccccc2)sc1/C=C1\C=Nc2ncccc21 | -21.3% (active) and -7.55% (active)
CNC(=O)c1cccc(-c2ccc3c(N4CCOC[C@@H]4C)nc(N4CCOC[C@@H]4C)nc3n2)c1 | -35.6% (active) and -37.8% (active)
COc1c(/C(C)=N/N=c2sc(C(C)=O)nn2-c2ccc(Cl)cc2)c(Oc2ccccc2)c(OC)c2occc12 | 100% (inactive) and 77.1% (inactive)
O=C(Nc1ccc(Br)cc1)c1cc(Br)ccc1O | -12.7% (active) and -34.6% (active)
OCCN1CCN(CCCN2c3ccccc3Sc3ccc(Cl)cc32)CC1 | 58.4% (inactive) and 77.8% (inactive)
c1ccc2cc(C[n+]3ccn(Cc4ccc5ccccc5n4)c3)ccc2c1 | 49.1% (inactive) and 61.6% (inactive)
O=C(Nc1ccc([N+](=O)[O-])cc1Cl)c1cc(Cl)ccc1O | -22% (active)
S=C(S)N1CCCC1 | 72.5% (inactive) and 102% (inactive)
Cc1n[nH]c(=O)n(/N=C\c2c[nH]c3ccccc23)c1=O | 103% (inactive)
CC1=NN(c2ccccc2)C(=O)C1C(=O)c1ccccc1 (stereo not given) | 92.4% (inactive)
C/C(=N\NC(=O)c1ccncc1)c1ccccc1O | 68.9% (inactive)
O=C(/C=C/c1ccccn1)c1ccccc1O | 110% (inactive)
CCOC(=O)Nc1nc2ccccc2[nH]1 | 117% (inactive) and 42.3% (inactive)
Cc1ccc2nc3c(nc2c1)-c1cccc2cccc-3c12 | 83.1% (inactive)

SMILES | growth
O=C(N/N=C/c1cccc2ccccc12)C1CC1 | 102% (inactive)
COc1cc2c(c(OC)c1OC)-c1ccc(OC)c(=O)cc1[C@@H](NC(C)=O)CC2 | -0.067% (active) and 15.5% (inactive)
CC1=CCC2CC1C2(C)C (stereo not given) | 103% (inactive) and 81% (inactive)
CC(=O)c1ccccc1O | 92.5% (inactive) and 86.6% (inactive)
N#C/C(=C/c1c(O)ccc2ccccc12)C(N)=O | 107% (inactive)
CCN(CC)CCc1nc(-c2ccccc2)no1 | 108% (inactive) and 110% (inactive)
CN(C)c1ccc(C(Cc2ccc3ccccc3n2)Cc2ccc3ccccc3n2)cc1 | 33.7% (inactive) and 59.3% (inactive)
Oc1ccc(/C=C/c2ccccc2)cc1 | 83.1% (inactive) and 59.4% (inactive)
O=[N+]([O-])c1ccc(-n2[nH]nnc2=S)cc1 | 95.1% (inactive)
N#C/C(=C1C=C/C(=N/O)C(Br)=C/1)c1ccccc1 | 63.7% (inactive)
CCOC(=O)C(C(=O)OCC)C(c1ccccc1)N1CCN(c2ccccc2)CC1 (stereo not given) | 139% (inactive) and 107% (inactive)
Nc1n[nH]c(=S)n1-c1ccc(Cl)cc1 | 109% (inactive)
NC(=O)c1ccccc1OCC(O)CO (stereo not given) | 94.6% (inactive)
O=C1c2c(O)cc(O)cc2OC(c2ccc(O)c(O)c2)C1O (stereo not given) | 107% (inactive)
CCN1CCN(CCNc2nccc(-c3c(-c4cccc(O)c4)nc4sccn34)n2)S1(=O)=O | 74.2% (inactive) and 66.8% (inactive)
CCOc1ccc2nc3cc(N)ccc3c(N)c2c1 | 71% (inactive) and 79.9% (inactive)

same assay, conditions: 30 µM

SMILES | growth
CC(C)(C)c1cc(NC(=O)Cc2ccc(-c3cnc4cc(-c5cnn(CCN6CCOCC6)c5)ccc4n3)cc2)no1 | -14.9% (active)
CNC(=O)c1cc(Oc2ccc(CC(=O)Nc3cc(C(C)(C)C)nn3C)cc2)ccn1 | 54.8% (inactive)

same assay, conditions: 100 µM

SMILES | growth
CC#C[C@]1(O)CC[C@H]2[C@@H]3CCC4=CC(=O)CCC4=C3[C@@H](c3ccc4c(c3)OCO4)C[C@@]21C | -59.7% (active)
